# Hit rate of the full screen: of about 5,500 compounds, about 2,000 (36%) were called active. Not shown: some 18% with an inconclusive outcome. This is one part of the list. Unmarked numbers belong to inactive results. Rule as the data show it: active = normalized growth mostly below about 0.91 (no sharp cut-off); inconclusive = no clear call, values can overlap the other calls; inactive = mostly above about 0.92.
# Assay: chemical genetic growth profiling, strain panel (AID 1159580);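 also: tested at 20 µM; growth read once vehicle control cultures reached saturation at 30 °C; 1 = growth at the plate median or of vehicle wells; lower values mean less growth of the strain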
# Details: S. cerevisiae deletion strains, growth OD
# [1] = locus YAL013W, strain DEP1, hits give low values
# [2] = locus YAL040C, strain CLN3, hits give low values
# [3] = locus YDR363W, strain ESC2, hits give low values
# [4] = locus YER002W, strain NOP16, hits give low values
# [5] = locus YNL153C, strain GIM3, hits give low values
# [6] = locus YNL175C, strain NOP13, hits give low values
# [7] = locus YNL197C, strain WHI3, hits give low values
# [8] = locus YNL224C, strain SQS1, hits give low values
# [9] = locus YOR083W, strain WHI5 (second series), hits give low values
# [10] = locus YPL055C, strain LGE1, hits give low values
# [11] = locus YGR078C, strain PAC10, hits give low values
# [12] = locus YMR263W, strain SAP30, hits give low values
# [13] = locus YNL322C, strain KRE1, hits give low values
# [14] = locus YAR019C, strain CDC15, hits give low values
# [15] = locus YBL105C, strain PKC1, hits give low values
# [16] = locus YBR135W, strain CKS1, hits give low values
# [17] = locus YBR136W, strain MEC1, hits give low values
# [18] = locus YBR160W, strain CDC28, hits give low values
# [19] = locus YDL017W, strain CDC7, hits give low values
# [20] = locus YDL028C, strain MPS1, hits give low values
# [21] = locus YDL101C, strain DUN1, hits give low values
# [22] = locus YDL108W, strain KIN28, hits give low values
# [23] = locus YDL132W, strain cdc53, hits give low values
# [24] = locus YDL214C, strain PRR2, hits give low values
# [25] = locus YDR052C, strain DBF4, hits give low values
# [26] = locus YDR054C, strain cdc34, hits give low values
# [27] = locus YDR226W, strain ADK1, hits give low values
# [28] = locus YDR477W, strain SNF1, hits give low values
# [29] = locus YER123W, strain YCK3, hits give low values
# [30] = locus YER133W, strain GLC7, hits give low values
# [31] = locus YFL009W, strain cdc4, hits give low values
# [32] = locus YFL029C, strain CAK1, hits give low values
# [33] = locus YFR003C, strain YPI1, hits give low values
# [34] = locus YFR019W, strain FAB1, hits give low values
# [35] = locus YFR028C, strain CDC14, hits give low values
# [36] = locus YGR040W, strain KSS1, hits give low values
# [37] = locus YGR052W, strain FMP48, hits give low values
# [38] = locus YGR092W, strain DBF2, hits give low values
# [39] = locus YHR030C, strain SLT2, hits give low values
# [40] = locus YHR079C, strain IRE1, hits give low values
# [41] = locus YHR082C, strain KSP1, hits give low values
# [42] = locus YHR205W, strain SCH9, hits give low values
# [43] = locus YIL147C, strain SLN1, hits give low values
# [44] = locus YJL095W, strain BCK1, hits give low values
# [45] = locus YJL128C, strain PBS2, hits give low values
# [46] = locus YJL157C, strain FAR1, hits give low values
# [47] = locus YJR016C, strain ILV3, hits give low values
# [48] = locus YJR066W, strain TOR1 (second series), hits give low values
# [49] = locus YJR066W, strain TOR1, hits give low values
# [50] = locus YKL048C, strain ELM1, hits give low values
# [51] = locus YKL067W, strain YNK1, hits give low values
# [52] = locus YKL101W, strain HSL1, hits give low values
# [53] = locus YKL193C, strain SDS22, hits give low values
# [54] = locus YKL203C, strain TOR2, hits give low values
# [55] = locus YLR113W, strain HOG1, hits give low values
# [56] = locus YLR133W, strain CKI1, hits give low values
# [57] = locus YLR403W, strain SFP1, hits give low values
# [58] = locus YML070W, strain DAK1, hits give low values
# [59] = locus YMR001C, strain CDC5, hits give low values
# [60] = locus YMR205C, strain PFK2 (second series), hits give low values
# [61] = locus YMR277W, strain FCP1, hits give low values
# [62] = locus YNL006W, strain LST8, hits give low values
# [63] = locus YNL020C, strain ARK1, hits give low values
# [64] = locus YNL161W, strain CBK1, hits give low values
# [65] = locus YNL183C, strain NPR1, hits give low values
# [66] = locus YNL207W, strain RIO2, hits give low values
# [67] = locus YNL222W, strain SSU72, hits give low values
# [68] = locus YNL307C, strain MCK1 (second series), hits give low values
# [69] = locus YOL078W, strain AVO1, hits give low values
# [70] = locus YOL136C, strain PFK27, hits give low values
# [71] = locus YOR061W, strain CKA2, hits give low values
# [72] = locus YOR119C, strain RIO1, hits give low values
# [73] = locus YOR231W, strain MKK1, hits give low values
# [74] = locus YOR329C, strain SCD5, hits give low values
# [75] = locus YPL031C, strain PHO85, hits give low values
# [76] = locus YPL153C, strain RAD53, hits give low values
# [77] = locus YPL204W, strain HRR25, hits give low values
# [78] = locus YPL209C, strain IPL1, hits give low values
# [79] = locus YPL256C, strain CLN2, hits give low values
# [80] = locus YPR025C, strain CCL1, hits give low values
# [81] = locus YPR106W, strain ISR1, hits give low values
# [82] = locus YPR111W, strain DBF20, hits give low values
# [83] = strain NNK1, hits give low values
# [84] = strain TSCII, hits give low values
structure (smiles),measurement,setting,value
O=C(O)CN(CCN(CC(=O)O)CC(=O)O)CCN(CC(=O)O)CC(=O)O,normalized growth,[1],0.278 (active)
same,normalized growth,[2],1.03
same,normalized growth,[3],0.194 (active)
same,normalized growth,[4],1.01
same,normalized growth,[5],1.16
same,normalized growth,[6],1.01
same,normalized growth,[7],1.02
same,normalized growth,[8],1
same,normalized growth,[9],1.07
same,normalized growth,[10],0.198 (active)
O=C(O)CN(CCOCCOCCN(CC(=O)O)CC(=O)O)CC(=O)O,normalized growth,[1],1.03
same,normalized growth,[2],0.99
same,normalized growth,"locus YCL061C, strain MRC1 (second series), hits give low values",1
same,normalized growth,[3],1
same,normalized growth,[4],0.996
same,normalized growth,[11],1.01
same,normalized growth,[12],1
same,normalized growth,[6],0.996
same,normalized growth,[7],1
same,normalized growth,[8],0.992
same,normalized growth,[13],1.02
same,normalized growth,[9],1.01
same,normalized growth,[10],1.06
N/C(=N/OC(=O)Nc1cccc(C(F)(F)F)c1)c1ccc(OC(F)(F)F)cc1,normalized growth,[14],0.983
same,normalized growth,[15],1
same,normalized growth,[16],0.979
same,normalized growth,[17],0.985
same,normalized growth,[18],0.969
same,normalized growth,[19],0.995
same,normalized growth,[20],0.972
same,normalized growth,[21],0.989
same,normalized growth,[22],0.975
same,normalized growth,[23],0.979
same,normalized growth,[24],0.895
same,normalized growth,[25],0.998
same,normalized growth,[26],0.971
same,normalized growth,[27],0.971
same,normalized growth,[28],0.822
same,normalized growth,[29],0.524 (active)
same,normalized growth,[30],0.893
same,normalized growth,[31],0.953
same,normalized growth,[32],0.981
same,normalized growth,[33],0.994
same,normalized growth,[34],0.745 (active)
same,normalized growth,[35],0.976
same,normalized growth,[36],0.837
same,normalized growth,[37],0.551 (active)
same,normalized growth,[38],0.616
same,normalized growth,[39],0.21 (active)
same,normalized growth,[40],0.306 (active)
same,normalized growth,[41],0.496 (active)
same,normalized growth,[42],0.882
same,normalized growth,[43],0.988
same,normalized growth,[44],0.287 (active)
same,normalized growth,[45],0.93
same,normalized growth,[46],0.905
same,normalized growth,[47],0.988
same,normalized growth,[48],0.731
same,normalized growth,[49],0.555
same,normalized growth,[50],0.874
same,normalized growth,[51],0.883
same,normalized growth,[52],0.743
same,normalized growth,[53],0.985
same,normalized growth,[54],0.895
same,normalized growth,[55],0.361 (active)
same,normalized growth,[56],0.887
same,normalized growth,[57],0.914
same,normalized growth,[58],0.716
same,normalized growth,[59],0.983
same,normalized growth,[60],0.906
same,normalized growth,[61],0.97
same,normalized growth,[62],0.977
same,normalized growth,[63],0.794
same,normalized growth,[64],0.996
same,normalized growth,[65],0.53 (active)
same,normalized growth,[66],0.995
same,normalized growth,[67],0.973
same,normalized growth,[68],0.814
same,normalized growth,[69],0.983
same,normalized growth,[70],0.821
same,normalized growth,[71],0.883
same,normalized growth,[72],0.869
same,normalized growth,[73],0.269 (active)
same,normalized growth,[74],0.993
same,normalized growth,[75],0.749
same,normalized growth,[76],0.485 (active)
same,normalized growth,[77],0.684
same,normalized growth,[78],0.992
same,normalized growth,[79],0.456 (active)
same,normalized growth,[80],0.99
same,normalized growth,[81],0.976
same,normalized growth,[82],0.946
same,normalized growth,[83],0.98
same,normalized growth,[84],0.986
CC1(C)C=Cc2cc(/C(N)=N\OC(=O)Nc3cccc(C(F)(F)F)c3)ccc2O1,normalized growth,[14],0.981
same,normalized growth,[15],0.982
same,normalized growth,[16],0.969
same,normalized growth,[17],0.972
same,normalized growth,[18],0.977
same,normalized growth,[19],0.987
same,normalized growth,[20],0.977
same,normalized growth,[21],0.988
same,normalized growth,[22],0.977
same,normalized growth,[23],0.977
same,normalized growth,[24],0.947
same,normalized growth,[25],0.989
same,normalized growth,[26],0.97
same,normalized growth,[27],0.976
same,normalized growth,[28],0.967
same,normalized growth,[29],0.866
same,normalized growth,[30],0.947
same,normalized growth,[31],0.976
same,normalized growth,[32],0.982
same,normalized growth,[33],0.984
same,normalized growth,[34],0.883
same,normalized growth,[35],0.978
same,normalized growth,[36],0.968
same,normalized growth,[37],0.99
same,normalized growth,[38],0.854
same,normalized growth,[39],0.426 (active)
same,normalized growth,[40],0.825
same,normalized growth,[41],0.917
same,normalized growth,[42],0.912
same,normalized growth,[43],0.98
same,normalized growth,[44],0.726
same,normalized growth,[45],0.967
same,normalized growth,[46],0.96
same,normalized growth,[47],0.975
same,normalized growth,[48],0.832
same,normalized growth,[49],0.827
same,normalized growth,[50],0.934
same,normalized growth,[51],0.933
same,normalized growth,[52],0.934
same,normalized growth,[53],0.979
same,normalized growth,[54],0.991
same,normalized growth,[55],0.832 (active)
same,normalized growth,[56],0.937
same,normalized growth,[57],0.949
same,normalized growth,[58],0.887
same,normalized growth,[59],0.98
same,normalized growth,[60],0.93
same,normalized growth,[61],0.987
same,normalized growth,[62],0.985
same,normalized growth,[63],0.924
same,normalized growth,[64],0.984
same,normalized growth,[65],0.801
same,normalized growth,[66],0.984
same,normalized growth,[67],0.981
same,normalized growth,[68],0.931
same,normalized growth,[69],0.976
same,normalized growth,[70],0.903
same,normalized growth,[71],0.945
same,normalized growth,[72],1.04
same,normalized growth,[73],0.823
same,normalized growth,[74],0.988
same,normalized growth,[75],0.935
same,normalized growth,[76],0.871
same,normalized growth,[77],0.903
same,normalized growth,[78],0.98
same,normalized growth,[79],0.831 (active)
same,normalized growth,[80],0.978
same,normalized growth,[81],0.981
same,normalized growth,[82],0.963
same,normalized growth,[83],0.993
same,normalized growth,[84],0.979
O=C(Nc1ccc(OC(F)(F)F)cc1)Nc1cccc(C(=O)O)c1,normalized growth,[1],1.01
same,normalized growth,"locus YBR229C, strain ROT2, hits give low values",0.999
same,normalized growth,"locus YCL061C, strain MRC1, hits give low values",1.01
same,normalized growth,[21],1.01
same,normalized growth,"locus YDL134C, strain PPH21, hits give low values",1.04
same,normalized growth,"locus YDR150W, strain NUM1, hits give low values",0.947
same,normalized growth,"locus YEL061C, strain CIN8, hits give low values",1.02
same,normalized growth,[11],1
same,normalized growth,[39],1.02
same,normalized growth,"locus YHR087W, strain rtc3, hits give low values",1.02
same,normalized growth,"locus YJL187C, strain SWE1, hits give low values",1.01
same,normalized growth,"locus YJR043C, strain POL32, hits give low values",0.974
same,normalized growth,"locus YJR075W, strain HOC1, hits give low values",1.01
same,normalized growth,"locus YLR039C, strain RIC1, hits give low values",0.995
same,normalized growth,"locus YLR058C, strain SHM2 (second series), hits give low values",1.01
same,normalized growth,"locus YLR085C, strain ARP6, hits give low values",1.07
same,normalized growth,"locus YLR262C, strain YPT6, hits give low values",0.981
same,normalized growth,"locus YML094W, strain GIM5, hits give low values",1.02
same,normalized growth,"locus YMR219W, strain ESC1, hits give low values",1
same,normalized growth,[12],1.02
same,normalized growth,"locus YMR307W, strain GAS1, hits give low values",1.08
same,normalized growth,[5],0.988
same,normalized growth,"locus YNL298W, strain CLA4 (second series), hits give low values",1
same,normalized growth,[13],0.999
same,normalized growth,"locus YNR030W, strain Alg12, hits give low values",1.04
same,normalized growth,[10],0.999
same,normalized growth,"locus YPL241C, strain CIN2, hits give low values",1.03
same,normalized growth,"locus YPR135W, strain CTF4, hits give low values",0.996

# From PubChem BioAssay AID1159580 (chemical genetic matrix, 2015)
